The values below come from PubChem BioAssay (NCI).

Compounds without any hit were thinned out: in the full panel of roughly 83,000, 20% have a hit.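 For each line, cells grew in 96-well plates with the test compound present at a single concentration for 48 hours.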 Unmarked numbers belong to inactive results. The source made the active and inactive calls. How the source made its calls: active means growth percent below 10; inactive means the rest.

The first assay relates to HS 578T breast. Kind of assay: NCI-60 one-dose screen, 48 h (100 = growth as untreated, 0 = no growth, -100 = all killed). Conditions: 10 µM unless noted.
Take `Nc1nc(-c2cc3c(cc2Cl)NC(=O)/C3=C/c2ccc(Cl)cc2)cs1`: the growth is 48.1%.

Take `Cc1cccc(Cc2cnc(NC(=O)CCc3ccc(C)o3)s2)c1`: the growth was 27.6%.

`CC(Cl)(CCl)CS(=O)(=O)c1ccc(Cl)cc1` (stereo not given): the growth was 97.3%.

Consider `COc1ccc(Cl)cc1NC(=O)c1cc2c([nH]1)-c1nc(NC(=O)C(C)(C)C)sc1CC2`, for which the growth was 44%.

In the case of `CC(C)(c1ccc(OCC(O)CNCc2ccco2)cc1)c1ccc(OCC(O)CNCc2ccco2)cc1` (stereo not given), the growth was 75.7%.

For `O=C1CCC(c2c(O)cc(O)c3c(=O)c(O)c(-c4ccc(O)c(O)c4)oc23)N1` (stereo not given), the growth was 100%.

Consider `COc1ccc(Cn2cc3c(c2-c2cc(OC)c(OC)c(OC)c2)CCc2c(CO)noc2-3)cc1`, for which the growth was 9.56% (active).

Consider `CC(=O)Cc1cccnc1`, for which the growth is 95.2%.

`CC(/C=C/C=C(\C)[C@H](O)[C@H](C)C(=O)O[C@H]1C[C@H](C)C=C2C=C[C@@]3(C)O[C@@H](O)CC(=O)[C@]3(C)[C@H]21)=C\C=C\C(=O)O`: the growth was -3.26% (active).

For `Nc1nc(-c2cc3c(cc2Cl)NC(=O)/C3=C/c2ccccc2)cs1`, the growth is 58.7%.

As for `C=CC(=O)NC(=O)Nc1ccccc1Cl`, the growth was 96.8%.

Regarding `CCOC(=O)c1noc2c1CCc1c-2cn(Cc2ccc(OC)cc2)c1-c1cc(OC)c(OC)c(OC)c1`, the growth is 8.37% (active).

For the compound `C=C1C(=O)O[C@H]2[C@H]1CC/C(COC(=O)OC/C1=C/CC[C@@]3(C)O[C@H]3[C@H]3OC(=O)[C@@H](CN(C)C)[C@@H]3CC1)=C\CC[C@@]1(C)O[C@@H]21`, the growth was 57.4%.

Take `CC1CCC(C(C)C)C(NN)C1` (stereo not given): the growth is 102%.

For the compound `Cc1cc(SCc2ccc(Cl)cc2Cl)nc(SCc2ccc(Cl)cc2Cl)n1`, the growth is 102%.

`CCCC(C)(C)COC(=O)c1cccc(N)c1`: the growth is 99.3%.

For the compound `O=C1C(Cl)=C(Nc2cccc3cc4ccccc4nc23)C(=O)c2ccccc21`, the growth is 95.2%.

With `CN(C)CCCOc1c(Br)cc(/C=C/C(=O)N(C)CCc2cc(Br)c(OCCCN(C)C)c(Br)c2)cc1Br`, the growth was 75.7%.

With `Nc1nccc(=S)[nH]1`, the growth is 103%.

Regarding `C=C1C(=O)O[C@H]2[C@H]1CC/C(COC(=O)CCCC(=O)OC/C1=C/CC[C@@]3(C)O[C@H]3[C@H]3OC(=O)C(=C)[C@@H]3CC1)=C\CC[C@@]1(C)O[C@@H]21`, the growth is 47.1%.

In the case of `O=C(NNC(=O)c1ccc([N+](=O)[O-])cc1)c1ccc([N+](=O)[O-])cc1`, the growth was 104%.

Take `COc1cc(C(=O)NNC(=O)c2ccccc2C(=O)O)cc(OC)c1OC`: the growth was 67.8%.

In the case of `O=S(c1ccccc1)c1ccc2nnnn2n1` (stereo not given), the growth is 97.7%.

With `Cc1ncc(CO)c(C(=O)O)c1O`, the growth is 102%.

On to `CCOC(=O)c1noc2c1CCc1cn(Cc3cc(OC)cc(OC)c3)cc1-2`, for which the growth was 99.7%.

`CCCCCC/C=N/Nc1ccc([N+](=O)[O-])cn1`: the growth was 108%.

`CC[C@@]1(O)C(=O)OCc2c1cc1n(c2=O)Cc2c-1nc1ccccc1c2/C=N/OC(C)(C)C`: the growth is 33%.

On to `CC(=O)Oc1ccc(C(OC(C)=O)OC(C)=O)cc1`, for which the growth was 105%.

For `C=C1C(=O)O[C@H]2[C@H]1CC/C(COC(=O)n1ccnc1C)=C\CC[C@@]1(C)O[C@@H]21`, the growth was 98%.

Consider `C=C1C(=O)O[C@H]2[C@H]1CC/C(C(=O)NCCOCCOCC(=O)Nc1ccc(OC)c(C(N)=O)c1O)=C\CC[C@@]1(C)O[C@@H]21`, for which the growth is 93%.

With `Cc1cc(C)c(O)c(C(=O)CC(Br)C(=O)O)c1` (stereo not given), the growth was 107%.

As for `COc1ccc(-c2ccc(NC(=O)Nc3cccc(C(F)(F)F)c3)c(C)n2)cc1`, the growth is 88.9%.

As to `COc1ccc(Cn2cc(COc3ccc4c5ccnc(C)c5n(CCCc5ccccc5)c4c3)nn2)cc1`, the growth was 77.8%.

`O=S(=O)(O)c1ccc(F)cc1`: the growth is 102%.

Regarding `Cc1nccc2c3ccc(OCc4cn(Cc5ccc(Br)cc5)nn4)cc3n(CCCc3ccccc3)c12`, the growth was 66.9%.

Regarding `Cl[C@@H]1CCO[C@H](c2cc3ccccc3c3ccccc23)C1`, the growth is 103%.

For `Nc1ncnc2c1c(C(F)(F)F)cn2[C@@H]1O[C@H](CO)[C@@H](O)[C@H]1O`, the growth is -0.85% (active).

`C#C[C@@]1(O)[C@@H](CO)O[C@@H](n2cc(Br)c3c(Cl)ccnc32)[C@@H]1O`: the growth is 40.9%.

The next assay has as its system NCI/ADR-RES ovarian. Described as above. To be noted: 10 µM unless noted.
In the case of `Nc1nc(-c2cc3c(cc2Cl)NC(=O)/C3=C/c2ccc(Cl)cc2)cs1`, the growth is 74.5%.

For the compound `Cc1cccc(Cc2cnc(NC(=O)CCc3ccc(C)o3)s2)c1`, the growth was 17.2%.

For `CC(Cl)(CCl)CS(=O)(=O)c1ccc(Cl)cc1` (stereo not given), the growth is 110%.

On to `COc1ccc(Cl)cc1NC(=O)c1cc2c([nH]1)-c1nc(NC(=O)C(C)(C)C)sc1CC2`, for which the growth is 40.9%.

For `CC(C)(c1ccc(OCC(O)CNCc2ccco2)cc1)c1ccc(OCC(O)CNCc2ccco2)cc1` (stereo not given), the growth was 93.2%.

As to `O=C1CCC(c2c(O)cc(O)c3c(=O)c(O)c(-c4ccc(O)c(O)c4)oc23)N1` (stereo not given), the growth was 96.8%.

Consider `COc1ccc(Cn2cc3c(c2-c2cc(OC)c(OC)c(OC)c2)CCc2c(CO)noc2-3)cc1`, for which the growth was 8.59% (active).

For `CC(=O)Cc1cccnc1`, the growth was 104%.

Turning to `Nc1nc(-c2cc3c(cc2Cl)NC(=O)/C3=C/c2ccccc2)cs1`, the growth is 74.6%.

Regarding `C=CC(=O)NC(=O)Nc1ccccc1Cl`, the growth was 105%.

Take `CCOC(=O)c1noc2c1CCc1c-2cn(Cc2ccc(OC)cc2)c1-c1cc(OC)c(OC)c(OC)c1`: the growth was 21.9%.

`C=C1C(=O)O[C@H]2[C@H]1CC/C(COC(=O)OC/C1=C/CC[C@@]3(C)O[C@H]3[C@H]3OC(=O)[C@@H](CN(C)C)[C@@H]3CC1)=C\CC[C@@]1(C)O[C@@H]21`: the growth was 91.2%.

With `CC1CCC(C(C)C)C(NN)C1` (stereo not given), the growth is 106%.

Take `Cc1cc(SCc2ccc(Cl)cc2Cl)nc(SCc2ccc(Cl)cc2Cl)n1`: the growth is 99.4%.

For the compound `CCCC(C)(C)COC(=O)c1cccc(N)c1`, the growth was 102%.

With `O=C1C(Cl)=C(Nc2cccc3cc4ccccc4nc23)C(=O)c2ccccc21`, the growth is 42.8%.

`CN(C)CCCOc1c(Br)cc(/C=C/C(=O)N(C)CCc2cc(Br)c(OCCCN(C)C)c(Br)c2)cc1Br`: the growth is 56.6%.

With `Nc1nccc(=S)[nH]1`, the growth was 107%.

For the compound `C=C1C(=O)O[C@H]2[C@H]1CC/C(COC(=O)CCCC(=O)OC/C1=C/CC[C@@]3(C)O[C@H]3[C@H]3OC(=O)C(=C)[C@@H]3CC1)=C\CC[C@@]1(C)O[C@@H]21`, the growth is 83.1%.

Regarding `O=C(NNC(=O)c1ccc([N+](=O)[O-])cc1)c1ccc([N+](=O)[O-])cc1`, the growth is 104%.

Take `COc1cc(C(=O)NNC(=O)c2ccccc2C(=O)O)cc(OC)c1OC`: the growth is 37.7%.

Consider `O=S(c1ccccc1)c1ccc2nnnn2n1` (stereo not given), for which the growth was 106%.

`Cc1ncc(CO)c(C(=O)O)c1O`: the growth was 104%.

As for `CCOC(=O)c1noc2c1CCc1cn(Cc3cc(OC)cc(OC)c3)cc1-2`, the growth is 97.9%.

Turning to `CCCCCC/C=N/Nc1ccc([N+](=O)[O-])cn1`, the growth was 102%.

As to `CC[C@@]1(O)C(=O)OCc2c1cc1n(c2=O)Cc2c-1nc1ccccc1c2/C=N/OC(C)(C)C`, the growth was 1.09% (active).

`CC(=O)Oc1ccc(C(OC(C)=O)OC(C)=O)cc1`: the growth is 103%.

Regarding `C=C1C(=O)O[C@H]2[C@H]1CC/C(COC(=O)n1ccnc1C)=C\CC[C@@]1(C)O[C@@H]21`, the growth is 96.3%.

Regarding `C=C1C(=O)O[C@H]2[C@H]1CC/C(C(=O)NCCOCCOCC(=O)Nc1ccc(OC)c(C(N)=O)c1O)=C\CC[C@@]1(C)O[C@@H]21`, the growth is 104%.

As to `Cc1cc(C)c(O)c(C(=O)CC(Br)C(=O)O)c1` (stereo not given), the growth was 103%.

In the case of `COc1ccc(-c2ccc(NC(=O)Nc3cccc(C(F)(F)F)c3)c(C)n2)cc1`, the growth was 53.2%.

Regarding `COc1ccc(Cn2cc(COc3ccc4c5ccnc(C)c5n(CCCc5ccccc5)c4c3)nn2)cc1`, the growth is 67%.

On to `O=S(=O)(O)c1ccc(F)cc1`, for which the growth is 104%.

`Cc1nccc2c3ccc(OCc4cn(Cc5ccc(Br)cc5)nn4)cc3n(CCCc3ccccc3)c12`: the growth is 78.8%.

For `Cl[C@@H]1CCO[C@H](c2cc3ccccc3c3ccccc23)C1`, the growth is 103%.

As for `Nc1ncnc2c1c(C(F)(F)F)cn2[C@@H]1O[C@H](CO)[C@@H](O)[C@H]1O`, the growth was 7.35% (active).

Regarding `C#C[C@@]1(O)[C@@H](CO)O[C@@H](n2cc(Br)c3c(Cl)ccnc32)[C@@H]1O`, the growth was 0.838% (active).
